# MITF inh: MITF inhibitors, primary screen, biochemical, AlphaScreen, human. AlphaScreen MITF homodimerization, bead proximity signal. inhibition, % at 2.6 µM. hit rate 0.91% among 650,000; in the data active = inhibition above about 50%;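 also: 0% = vehicle wells with protein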
# Target sequence (O75030 whole entry, looked up): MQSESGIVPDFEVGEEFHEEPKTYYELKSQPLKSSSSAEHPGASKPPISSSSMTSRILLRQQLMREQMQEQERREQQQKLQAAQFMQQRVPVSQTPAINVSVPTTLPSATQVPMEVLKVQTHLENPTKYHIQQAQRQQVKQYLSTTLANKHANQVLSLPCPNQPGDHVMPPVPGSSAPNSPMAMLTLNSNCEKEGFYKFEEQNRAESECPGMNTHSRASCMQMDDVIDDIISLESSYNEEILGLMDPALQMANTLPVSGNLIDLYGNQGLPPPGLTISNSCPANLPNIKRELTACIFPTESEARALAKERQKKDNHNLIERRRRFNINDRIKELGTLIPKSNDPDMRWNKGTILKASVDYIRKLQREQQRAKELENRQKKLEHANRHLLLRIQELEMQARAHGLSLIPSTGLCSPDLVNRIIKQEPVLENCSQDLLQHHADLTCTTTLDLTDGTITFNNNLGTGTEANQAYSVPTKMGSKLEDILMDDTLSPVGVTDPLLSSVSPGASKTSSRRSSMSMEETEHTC
# FBW7 act: FBW7 E3 ligase activators, primary screen, biochemical, AlphaScreen, human; F-box/WD repeat-containing protein 7 (Homo sapiens), Q969H0; AlphaScreen FBW7–phospho-cyclin E peptide binding, activator screen; normalized activity (activation), % at 26.1 µM; hit rate 0.13% among 650,000; in the data active = normalized activity above about 1.9%;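 also: purified mutant Fbw7 with reduced substrate affinity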
# TEAD-YAP block: TEAD-YAP interaction inhibition, primary screen, TEAD-YAP interaction inhibitor project, luminescence, HEK-TIYL cells. TEAD-Gal4/YAP UAS-luciferase luminescence. AID 1259422, 2018. inhibition, % at 9.12 µM. hit rate 1.4% among 640,000; in the data active = inhibition above about 32%;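 also: 0% = median of test compound wells and 100% = reference inhibitor wells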
# GPR151 activ: activators of human GPR151, primary screen, cell-based, PathHunter beta-arrestin, luminescence; G-protein coupled receptor 151 (Homo sapiens), Q8TDV0; PathHunter beta-arrestin GPR151 cells; activation, % at 11.2 µM; hit rate 1% among 650,000; in the data active = activation above about 4.9%;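 also: 0% = median of compound wells and 100% = cells with positive control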
# GPR151 conf act: GPR151 activators, triplicate retest, confirmation, cell-based, PathHunter beta-arrestin, luminescence. AID 1508609, 2020. GPR151 PathHunter beta-arrestin cells, 90 min; % of EA-reagent control over plate median. shares compounds with GPR151 activ. 6,700 tested, under 10 active. activation, % at 11.2 µM;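 active = mean percent activation across replicates above the confirmation screen cutoff of 4.91%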
# GPR119 counter: GPR119 activators in beta-arrestin cells, counter-screen for GPR151 activator project, cell-based, PathHunter beta-arrestin, luminescence, triplicate; shares compounds with GPR151 activ; 90 min; 0 = compound-well median, 100 = enzyme-acceptor control; activation, % at 11.2 µM; hit rate 0.3% among 6,700; AID 1508611, 2020;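 active = mean percent activation in the counterscreen above 29.09%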;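 also: counterscreen on off-target GPR119 to flag nonselective hits from the GPR151 activator screen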
# * marks the source's active call; other numbers are inactive results; . = not tested or not shown. This is a sample that favours compounds with a hit; in the whole collection about 3.5% have one here.
SMILES,MITF inh,FBW7 act,TEAD-YAP block,GPR151 activ,GPR151 conf act,GPR119 counter
COc1ccc(-n2cc(-c3ccccc3)c3c(NCCc4ccc(OC)c(OC)c4)ncnc32)cc1,6.9,-0.1,3.0,5.1*,-0.3,11.9
COc1cc2c(cc1NC(=O)c1ccccc1Cl)oc1ccccc12,-13.9,0.1,-41.3,0.2,.,.
Cc1ccc(NC(=O)NCC2(O)CCCC2)cc1C,12.2,-0.1,-29.2,7.5*,0.6,-3.4
Cc1cc(NS(=O)(=O)c2ccccc2)ccc1Br,-2.2,0.0,-5.3,-0.9,.,.
Cc1ccoc1C(=O)NCCNC(=O)c1occc1C,7.0,-0.1,1.0,-0.4,.,.
COc1ccccc1CNC(=O)CCc1cn(C)c2ccccc12,-1.6,0.0,-4.0,5.9*,-0.4,0.4
C=CCN1C(=O)/C(=C\c2ccc(-c3ccc(C(=O)O)cc3)o2)C(=O)NC1=S,17.2,-0.1,0.2,0.1,.,.
CCOc1ccc(Nc2nc(N3CCN(C)CC3)c3ccccc3n2)cc1,19.2,-0.1,-2.0,0.3,.,.
C=CCOc1ccccc1/C=N/NC(=O)c1cccc(I)c1,-6.9,-0.1,-7.0,10.7*,0.3,0.7
O=C(CCc1ccccc1)Nc1nnc(-c2ccc(F)cc2)o1,-5.6,-0.1,-5.6,5.7*,0.6,7.1
N#CCCn1cc(/C=N/O)c(-c2ccccc2)n1,12.9,0.0,0.2,1.6,.,.
CC(NC(=O)CN1CCN(c2ccccc2O)CC1)c1ccccc1 (stereo not given),12.2,0.2,-2.5,-0.2,.,.
Cc1ccc(NC(=O)C2CCN(S(=O)(=O)c3ccc(Cl)s3)CC2)cc1,-16.6,0.1,1.9,5.9*,-0.7,-14.6
CC1CCN(C2CCN(Cc3cccc([N+](=O)[O-])c3)CC2)CC1,17.6,0.0,-6.6,-0.4,.,.
Cc1nnc(SCC(=O)N2CCN(c3ccccc3)CC2)s1,9.9,0.0,1.4,6.4*,1.0,10.4
CN1CCN(CCCNc2nnc3c4ccccc4n(C)c3n2)CC1,4.2,0.0,-1.2,1.1,.,.
Cc1cc(OCCCNCCN(C)C)ccc1[N+](=O)[O-],-3.5,-0.2,-5.7,5.4*,-0.3,-10.5
c1ccc(OCCNc2ncnc3nc(Nc4cnccn4)[nH]c23)cc1,4.1,0.0,4.2,5.7*,-1.5,-2.1
COc1ccccc1C(=O)Nc1ccnn1C1CCN(C2CCCCC2)CC1,4.8,-0.2,-2.8,5.1*,0.6,10.2
COc1ccccc1CNC(=O)c1nnn(Cc2ccccc2)c1N,-4.1,0.1,-6.0,13.6*,-0.8,-11.0
Cc1nnc(NC(=O)COc2ccccc2F)s1,-3.0,0.0,-7.8,1.9,.,.
c1ccc(-c2cnc3ccc(NCc4ccco4)nn23)cc1,9.3,0.7,27.5,0.5,.,.
Cc1ccc(OCCNC(=O)C(=O)Nc2ccccc2F)cc1C,0.7,0.0,1.1,5.2*,0.8,-2.6
COc1ccc(CC2(CCC(=O)N[C@H](C)c3ccc(OC)cc3)CCC(=O)N2)cc1 (stereo not given in full),-4.2,-0.1,6.7,5.1*,-0.9,-6.7
COc1ccc(CCNc2nc(-c3ccc(OC)cc3)nc3c2ncn3C(C)C)cc1,0.0,-0.1,-1.0,0.7,.,.
SMILES,MITF inh,FBW7 act,TEAD-YAP block,GPR151 activ,GPR151 conf act,GPR119 counter
CN(C)C(=O)CCC(=O)N1CCCC(C(=O)Nc2cccc(-c3ccc(F)cc3)c2)C1 (stereo not given),-4.8,0.0,-7.0,0.8,.,.
COc1ccc([N+](=O)[O-])cc1NC(=O)c1cnc(N2CCN(c3ccccn3)CC2)c2ccccc12,13.9,0.5,-6.3,0.1,.,.
Cc1nc(C)n(-c2ccc(Nc3nccc(-c4ccccc4-c4ccccc4)n3)cc2)n1,23.6,0.1,-6.8,-1.1,.,.
Cc1ccc(SCC(=O)Nc2cccc(F)c2)cc1,-10.3,-0.1,-56.7,6.4*,-0.5,-5.5
CCN(CC)C(=O)C1CCCN(c2ccc([N+](=O)[O-])cc2S(=O)(=O)N2CCCC2)C1 (stereo not given),-3.5,0.1,-16.8,7.0*,0.2,14.5
O=C(NNC(=O)c1ccccc1F)c1ccc(Cl)nc1,7.5,0.0,-14.6,4.9*,0.0,-0.1
O=C(O)c1cccc(N/N=C/c2cccc3ccccc23)c1,7.2,-0.1,10.9,0.9,.,.
C/C(=N\NC(=O)c1ccc(F)cc1)c1ccc([N+](=O)[O-])cc1,10.1,-0.1,-25.1,8.1*,-1.0,-14.2
CCOc1ccc(C(Nc2cc(C)ccn2)c2ccc3ccc(C)nc3c2O)cc1OCC (stereo not given),14.6,-0.1,16.9,-0.3,.,.
Cc1ccc(N=NNc2cccc([N+](=O)[O-])c2)cc1,-3.8,0.1,-4.0,5.9*,-0.2,-6.1
Cc1cccc(-n2ccnc2SCC(=O)Nc2ccc(F)cc2F)c1C,-4.1,-0.3,-5.4,9.3*,0.5,-4.2
CCOC(=O)Oc1ccc2c(=O)c(Oc3ccc(CC)cc3)coc2c1,13.2,0.0,-13.2,-0.7,.,.
CC/C(Cc1ccccc1)=N\NC(=O)c1cccnc1,5.4,-0.1,0.4,-0.4,.,.
Cc1ccnc(NC(=O)COc2cc(C)ccc2C)c1,0.3,0.7,-48.6,3.8,.,.
COCCNC(=S)N/N=C/c1cc(OC)c(OC)cc1OC,1.2,-0.3,-0.9,2.7,.,.
Cc1cc(C)n2nc(SC(C)C(=O)NC3CC3)nc2n1 (stereo not given),1.2,0.1,5.7,-1.1,.,.
CC1(Cc2ccccc2)C(=O)Nc2ccc(-c3cccnc3)cc21 (stereo not given),8.2,0.0,18.1,0.1,.,.
CC(=O)c1ccccc1NC(=O)CSc1n[nH]c(N)n1,2.4,-0.1,8.0,8.0*,0.1,5.6
O=C1C(NC2CCCCC2)=C(N2CCCCC2)C(=O)c2ccccc21,15.8,0.6,1.3,-0.7,.,.
FC(F)(F)c1cccc(-c2cnnc(N3CCN(c4ccccn4)CC3)n2)c1,11.9,0.1,11.8,15.3*,-0.2,8.9
O=C(CSCC(=O)Nc1cccc(C(F)(F)F)c1)Nc1cccc(C(F)(F)F)c1,-1.6,-0.2,3.6,1.0,.,.
Cc1nc(CCNC(=O)CC2C(=O)NCCN2Cc2cccc3ccccc23)sc1C (stereo not given),5.5,0.0,-0.9,5.5*,0.7,2.0
O=C(COc1ccccc1)N1C(=O)c2ccccc2S1(=O)=O,9.9,0.0,2.2,5.2*,0.6,2.4
Cn1cc(CCC(=O)NC2CCN(Cc3ccccc3)CC2)c2ccccc21,1.3,-0.2,-4.1,5.9*,2.0,1.3
COc1ccc(CN2CCN(c3ccccc3C)CC2)c(OC)c1OC,39.2,0.2,-2.2,3.8,.,.
COc1cc(Nc2nc(NCCCN3CCCC3=O)c3ncn(CCN4CCCC4=O)c3n2)cc(OC)c1OC,3.9,-0.2,-0.4,6.5*,0.0,-7.5

# Compound activity (PubChem)
